ABHD5-PLIN5 inh: blocks binding of human ABHD5 to perilipin-5; AID 602281; Q00G26+Q8WTS1; hit rate 0.78% among 360,000; Split G. princeps luciferase complementation, luminescence, 4 h; inhibition, % at 4 µM;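 active = inhibition above the mean inhibition across every tested compound plus 3 SD, cut at about 22% in these data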;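 note: 0% = DMSO only wells and the 100% control is not disclosed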
HIF-2a inh: HIF-2a inhibition; inhibition, % at 18.8 µM; AID 624352; hit rate 0.72% among 360,000; 786-0 RCC cells HIF-2a reporter, luciferase luminescence, overnight;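 active = inhibition of the luminescence signal of 40% or more relative to plate controls, in a single-dose primary screen at 18.75 µM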
Mdm2-MdmX inh: disrupts the human Mdm2-MdmX interaction | O15151+Q00987 | SaOS-2 split-luciferase Mdm2/MdmX complementation, luminescence | inhibition, % at 8 µM | hit rate 3% among 330,000 | AID 485346;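 active = inhibition of at least 50% at 8 µM in the primary screen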
Target sequence (O15151 whole entry, looked up): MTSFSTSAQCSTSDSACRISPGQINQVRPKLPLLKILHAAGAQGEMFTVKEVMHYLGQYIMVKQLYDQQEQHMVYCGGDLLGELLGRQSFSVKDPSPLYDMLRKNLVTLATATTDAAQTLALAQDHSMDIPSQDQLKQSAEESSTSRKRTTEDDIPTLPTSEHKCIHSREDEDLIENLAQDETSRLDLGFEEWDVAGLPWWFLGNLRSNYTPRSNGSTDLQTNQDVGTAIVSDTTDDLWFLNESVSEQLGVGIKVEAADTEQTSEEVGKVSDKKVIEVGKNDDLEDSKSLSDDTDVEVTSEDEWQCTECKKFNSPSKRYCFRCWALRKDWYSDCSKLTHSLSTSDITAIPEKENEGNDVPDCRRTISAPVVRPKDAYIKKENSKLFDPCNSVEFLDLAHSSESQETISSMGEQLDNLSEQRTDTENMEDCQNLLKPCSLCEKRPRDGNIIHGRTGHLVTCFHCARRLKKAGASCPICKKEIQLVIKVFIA
Target sequence (Q00987 whole entry, looked up): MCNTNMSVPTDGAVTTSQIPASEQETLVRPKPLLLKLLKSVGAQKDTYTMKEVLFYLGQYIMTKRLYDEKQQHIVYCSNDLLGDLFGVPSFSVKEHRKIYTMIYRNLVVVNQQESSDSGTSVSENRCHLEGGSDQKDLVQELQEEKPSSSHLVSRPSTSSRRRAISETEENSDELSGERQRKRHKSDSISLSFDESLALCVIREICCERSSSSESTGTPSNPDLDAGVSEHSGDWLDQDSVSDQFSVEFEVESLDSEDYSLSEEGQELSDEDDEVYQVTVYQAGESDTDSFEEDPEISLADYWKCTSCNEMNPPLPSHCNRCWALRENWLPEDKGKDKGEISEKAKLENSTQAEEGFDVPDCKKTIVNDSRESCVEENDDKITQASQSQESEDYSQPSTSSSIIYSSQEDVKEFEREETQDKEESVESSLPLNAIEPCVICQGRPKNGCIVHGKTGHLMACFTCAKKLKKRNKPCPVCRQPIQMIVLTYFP
KKLEB cytotox: counter-screen for CF NF-kB inhibitors: cytotoxicity | hit rate 0.36% among 360,000 | activity change (cytotoxicity), % at 5 µM | KKLEB CF airway cells viability, ATPlite luminescence, overnight; active compounds read low; cells stimulated with P. aeruginosa culture filtrate;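 active = corrected activity change at or below -50% at 5 µM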
Peg3 prom inh: inhibitors of Peg3 promoter; HeLa PEG-Prom luciferase reporter, luminescence, overnight; inhibition, % at 20 µM; hit rate 1.7% among 360,000;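 active = inhibition of at least 50% at 20 µM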
CF NFkB block: blocks PAF-induced NF-kB reporter in cystic fibrosis cells; inhibition, % at 5 µM; KKLEB NF-kB-GFP reporter, GFP fluorescence overnight; hit rate 0.86% among 360,000;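 active = at least 50% inhibition at 5 µM, scaled per plate between neutral and stimulator controls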;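 note: PAF is a Pseudomonas aeruginosa culture filtrate used as stimulus; plate controls were PAF-stimulated DMSO wells for no effect and unstimulated DMSO wells for full effect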
Mdm2 MdmX conf: human Mdm2/MdmX binding inhibition, confirmed; shares compounds with Mdm2-MdmX inh; luminescent assay; inhibition, % at 8 µM; hit rate 55% among 10,000; AID 489028; in the data active = inhibition above about 40%
Full FLuc ctr: inhibits full-length luciferase, flagging false Mdm2/MdmX hits. shares compounds with Mdm2-MdmX inh. hit rate 77% among 6,200. AID 504607. inhibition, % at 8 µM. SaOS-2 full-length luciferase counterscreen, luminescence;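 active = mean inhibition at 8 µM reaching about 37%, which flags the compound as non-specific, limit read from the data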;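 note: p53-null SaOS-2 cells with luciferase driven by a doxycycline-inducible promoter; compound on cells about two nights before reading with doxycycline added after day one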
* marks the source's active call; other numbers are inactive results; . = no result shown. This is a sample that favours compounds with a hit; in the whole collection about 4.6% have one here.

SMILES | ABHD5-PLIN5 inh | HIF-2a inh | Mdm2-MdmX inh | KKLEB cytotox | Peg3 prom inh | CF NFkB block | Mdm2 MdmX conf | Full FLuc ctr
COc1cc(N/N=C(\C)c2ccc(O)c(C)c2)nc(-c2ccccc2)n1 | -6 | -49 | 87* | 7 | -22 | -16 | 66* | 112*
FCCCOc1ccc(-c2nccc(-c3ccc(Br)cc3)n2)cc1 | 2 | -7 | -13 | -3 | -2 | 0 | . | .
CNCc1ccccc1Sc1cc(O)ccc1O | 7 | -13 | 91* | -8 | 4 | 12 | 19 | .
Cc1ccc(/C=C2/SC(=S)N(CCC(=O)N3CCOCC3)C2=O)cc1 | -4 | -5 | 22 | 1 | -28 | 8 | . | .
O=C(CN1C(=O)c2ccccc2S1(=O)=O)c1ccccc1 | 2 | 46* | 78* | 1 | 53* | 0 | 65* | 98*
COc1ccc(NC(=O)CSc2nc3ccc(Nc4nc(N5CCOCC5)nc(N5CCOCC5)n4)cc3s2)cc1 | 5 | 15 | 85* | -50* | 10 | 56* | 49* | 37*
Cn1c(=O)[nH]c(=O)c2c1nc(N/N=C/c1ccncc1)n2Cc1ccc(F)cc1 | 6 | 17 | 27 | -8 | 7 | -26 | . | .
O=C(CN1C(=O)c2ccccc2S1(=O)=O)Nc1ncc(Cl)cc1Cl | -8 | 32 | 84* | -8 | 58* | 12 | 70* | 64*
COc1ccc(-c2cc(C(F)(F)F)n3ncc(C(=O)N4CCc5ccccc5C4)c3n2)cc1 | -2 | 24 | 54* | -11 | 18 | -21 | 22 | .
Cc1c(Cc2ccccc2)c(=O)oc2c(C)c(OCC(=O)Nc3ccc(C#N)cc3)ccc12 | 2 | 18 | 5 | -18 | 27 | 16 | . | .
COc1ccc(S(=O)(=O)N[C@H]2CC[C@H](CCNC(=O)c3ccccc3F)O[C@@H]2CO)cc1 | 2 | 4 | . | . | . | . | . | .
O=C(/C=C/c1ccc2c(c1)OCO2)Nc1nc2ccc(F)cc2s1 | -11 | -234 | 73* | -9 | -30 | -1 | -53 | .
CCOC(=O)N1CCN(c2cc(=O)n(-c3ccc(OC)cc3)c(=O)[nH]2)CC1 | 18 | 25 | 8 | -9 | 5 | 3 | . | .
CCc1ccc(/C=C2\SC(=S)N(CCCC(=O)N3CCCC3)C2=O)cc1 | 2 | 5 | . | -22 | -24 | 25 | . | .
CCCCc1ccc(NC(=O)CN2C(=O)C3CCCCC3C2=O)cc1 (configuration not stated) | -13 | -30 | -5 | 6 | -27 | -4 | . | .
O=C(Nc1ccc(NC(=O)c2cccc([N+](=O)[O-])c2)cc1)c1cccc([N+](=O)[O-])c1 | 10 | -88 | -2 | -16 | -56 | -3 | . | .
COC1=CC(=O)OC(c2cccc(C#N)c2)C1 (configuration not stated) | 5 | -2 | . | . | . | . | . | .
Cn1c(SCC(=O)Nc2cc(Cl)cc(Cl)c2)nnc1-c1ccc2nonc2c1 | -4 | 15 | 71* | 2 | 14 | 6 | 14 | .
O=c1[nH][nH]c(-c2ccccc2O)c1C(C[N+](=O)[O-])c1ccc(Br)cc1 (configuration not stated) | -14 | 20 | 54* | -9 | 27 | 3 | 23 | .
CCn1c(SCC(=O)Nc2ccc(N(C)C)cc2)nnc1-c1ccco1 | 12 | -9 | 25 | 6 | 0 | -2 | . | .
COc1ccc(-n2cnc(N)c2C(=O)c2cccc([N+](=O)[O-])c2)cc1 | 7 | 17 | 36 | -3 | 15 | 37 | . | .
O=C(NC(NC(=S)Nc1ccc(Cl)c(Cl)c1)C(Cl)(Cl)Cl)c1ccco1 (configuration not stated) | -20 | 9 | 59* | 14 | 36 | 7 | 40 | 74*
Cc1ccc(N/N=C2\CC(=O)c3ccccc32)cc1Cl | . | . | 58* | . | . | . | 6 | .
N#CC1=C(N)Oc2cc(N)ccc2C1c1ccccc1F (configuration not stated) | 4 | 18 | 56* | -17 | 24 | 26 | 52* | 67*
COc1ccc(C2c3ccc(O)cc3Oc3ncn4nc(-c5ccccn5)nc4c32)cc1OC (configuration not stated) | 5 | 39 | 2 | -8 | 30 | 15 | . | .
SMILES | ABHD5-PLIN5 inh | HIF-2a inh | Mdm2-MdmX inh | KKLEB cytotox | Peg3 prom inh | CF NFkB block | Mdm2 MdmX conf | Full FLuc ctr
Cn1c(N)c(C(=O)COC(=O)c2cc(C(F)(F)F)nc3ccccc23)c(=O)n(Cc2ccccc2)c1=O | . | . | 50* | . | . | . | 35 | .
O=C(NC(NC(=S)Nc1cccc(C(=O)O)c1)C(Cl)(Cl)Cl)OCc1ccccc1 (configuration not stated) | -8 | 26 | 13 | 9 | 13 | 8 | . | .
COc1ccc(CNC(=O)Cn2nnc(-c3ccc(NC(=O)C4CCCCC4)cc3)n2)cc1 | 0 | -70 | 61* | -7 | -68 | 6 | 15 | .
CNc1cccc(-c2cccc(C(=O)N3CCOCC3)c2)n1 | 1 | -34 | . | 1 | -33 | -12 | . | .
Cc1nc(SCc2nc3c([N+](=O)[O-])cccc3[nH]2)c2oc3ccccc3c2n1 | 1 | -12 | 58* | -20 | 25 | -4 | 14 | .
CCOC(=O)c1sc(Nc2nc(C)cc(C)n2)nc1C | -8 | -26 | 57* | 7 | 9 | -12 | 60* | 57*
Cc1cc2c(cc1C)C(c1ccccc1Br)CC(=O)N2 (configuration not stated) | -2 | 21 | 17 | 6 | 42 | -6 | . | .
CCc1nc(Nc2ccc3c(c2)OCO3)c2oc3ccccc3c2n1 | -8 | -79 | 18 | -8 | -8 | -1 | . | .
COc1cc(NS(=O)(=O)c2ccc(C)cc2)c2ncccc2c1 | -3 | 18 | 89* | -4 | 68* | 48 | 99* | 5
C#CCNC(=O)c1csc([C@@H]2O[C@H](CO)[C@@H](O)[C@H]2O)n1 | -1 | -4 | . | 4 | 7 | -6 | . | .
CC(C)C[C@H](NC(=O)c1nc[nH]c1C(=O)N[C@@H](CCCCN)C(=O)OC(C)(C)C)C(=O)OC(C)(C)C | -1 | 0 | 30 | 0 | 14 | 16 | . | .
COc1ccc(N=c2oc3ccc(OC)cc3cc2-c2nc3ccccc3[nH]2)cc1 | -1 | -192 | 93* | -24 | -86 | -11 | -145 | .
COc1ccc(-c2c(C#N)c(N)nc(Sc3ccc(Cl)cc3)c2C#N)cc1 | -1 | 14 | 33 | -32 | 41 | 33 | . | .
CC[C@]12c3[nH]c4cc(-c5ccco5)ccc4c3CCN1C(=O)[C@@H](CC(=O)NCC13CC4CC(CC(C4)C1)C3)C[C@@H]2C(=O)N1CCN(C(=O)C2CC2)CC1 | 18 | -16 | 78* | -8 | 19 | 24 | -14 | .
CCOC(=O)c1c(C)[nH]c(C(=O)OCC(=O)Nc2cc(C)c(Cl)cc2OC)c1C | -4 | 10 | 54* | 5 | 14 | 0 | 19 | .
Cc1cc(Nc2ccccc2)nc(NCc2ccccc2)n1 | 6 | -9 | 53* | -22 | 8 | 24 | 37 | 59*
CC(C)C[C@@H](CN1CCC[C@@H]1CN1C(=S)NC[C@@H]1Cc1ccccc1)N1C[C@H](Cc2ccc(O)cc2)N(CC2CCCCCC2)C1=S | -2 | -4 | . | -18 | 44 | 45 | . | .

Screening data deposited in PubChem BioAssay by several laboratories.
